Holding throughout (assay): NCI-60 one-dose screen, 48 h (100 = growth as untreated, 0 = no growth, -100 = all killed)
Common to all, as to details: 10 µM unless noted

The subject of assay [1] is DU-145 prostate.
Assay [2] concerns K-562 leukemia.
In assay [3] the test system is MALME-3M melanoma.
In assay [4] the test system is MDA-MB-231 breast.
For assay [5], the system named is RXF 393 renal.
Assay [6] deals with SF-268 CNS.
In assay [7] the test system is SF-539 CNS.
Assay [8] relates to UACC-257 melanoma.
Assay [9] has as its system M14 melanoma.
Assay [10] relates to HCT-15 colon.
For assay [11], the system named is HT29 colon.
The subject of assay [12] is SNB-75 CNS.
The test system of assay [13] is SNB-19 CNS.
Assay [14] deals with U251 CNS.
Assay [15] relates to PC-3 prostate.
The subject of assay [16] is SK-MEL-5 melanoma.
Assay [17] has as its system UACC-62 melanoma.
Assay [18] relates to LOX IMVI melanoma.
For assay [19], the system named is SK-MEL-28 melanoma.

Each structure is given as a SMILES string. About 83,000 compounds went through this panel and 20% of them were active in at least one assay; those are over-represented in the sample as a whole.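 In brief: 96-well plates, 48 h treatment, single concentration, percent growth endpoint.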 Values without a mark were called inactive. The source made the active and inactive calls. How the source made its calls: active means growth percent below 10; inactive means the rest.

With `O=C(Nc1ccc(OS(=O)(=O)c2ccc(F)cc2)cc1)C12CC3CC(CC(C3)C1)C2`, the growth is 87.1% in [1]; 27.5% in [2]; 99.7% in assay [3]; 59.2% in [4]; 58.6% in assay [5]; 78.4% in [6]. For the same compound, the growth is 61% in assay [7]; 65.3% in assay [8]; 58.8% in assay [9]; 42.3% in assay [10]; 7.52% (active) in [11]; 101% in assay [12]. Besides, the growth was 77.9% in assay [13]; 84% in assay [14]; 38% in [15]; 28.3% in [16]; 68% in assay [17]; 61.6% in assay [18]. In [19], the growth was 79.7%.
With `COc1ccc(/C=c2\c(=O)n(-c3ccccc3)c3nn4c(=O)c(=O)[nH]nc4n23)cc1`, the growth in assay [1] was 115%; in assay [2], 122%; in [3] it was 104%; in assay [4] it was 122%; in assay [5] it was 123%; in assay [6], 104%. Besides, the growth was 103% in [7]; 110% in [8]; 99.5% in assay [9]; 106% in assay [10]; 110% in assay [11]; 109% in assay [12]. For the same compound, the growth in assay [13] is 111%; in assay [14], 112%; in [15] it was 102%; in [16], 101%; in assay [17] it was 101%; in assay [18], 96.3%. For the same compound, the growth in assay [19] was 131%.
As for `Fc1cnccc1-c1nc2ccc3[nH]ncc3c2c2c1CCCC2`, the growth is 24.1% in [1]; 30.9% in [2]; 44.2% in assay [3]; 51.2% in [4]; -23.9% (active) in [5]; 31.9% in [6]. In addition, the growth was 5.76% (active) in assay [7]; 63% in assay [8]; 26% in [9]; 12.4% in assay [10]; 25.4% in [11]; -25.5% (active) in assay [12]. For the same compound, the growth in assay [13] is 44.2%; in assay [14], 29.6%; in assay [15], 27.1%; in assay [16], 29%; in [17], 17.3%; in [18], 22.8%. In addition, in assay [19], the growth is 24.3%.
On to `C/C(CC(=O)NNc1ccc([N+](=O)[O-])cc1)=N\Nc1ccc([N+](=O)[O-])cc1`, for which the growth in assay [1] is 62.1%; in assay [2] it was 12.9%; in assay [3] it was 93.4%; in [4], 47%; in assay [5] it was 118%; in [6], 83.8%. Moreover, the growth in assay [7] is 68.2%; in assay [8], 99.6%; in [9], 25.5%; in [10], 49.6%; in assay [11] it was 71.4%; in assay [12] it was 97.3%. Also, the growth was 104% in assay [13]; 78.5% in [14]; 54.7% in assay [15]; 59.4% in assay [16]; 9.12% (active) in assay [17]; 70.3% in assay [18]. Further, the growth in [19] was 114%.
In the case of `C=CCn1c(SCC(=O)Nc2ccc(C(=O)/C=C/c3ccccc3)cc2)nnc1-c1ccc(OC)c(OC)c1`, the growth in assay [1] is 89.6%; in assay [2] it was 47.5%; in assay [3], 105%; in assay [4], 77.1%; in [5] it was 85.7%; in assay [6], 86%. In addition, the growth in [7] was 92.1%; in assay [8], 79.9%; in assay [9], 73.6%; in assay [10] it was 64.2%; in [11], 80.1%; in assay [12], 79.1%. For the same compound, the growth in assay [13] was 76.4%; in assay [14] it was 72.7%; in assay [15], 67.8%; in assay [16], 61.3%; in assay [17], 72.1%; in [18], 84.9%. Also, the growth in [19] was 97.6%.
As to `CC(=O)[C@H]1CC[C@H]2[C@@H]3CC[C@H]4CC=CC[C@]4(C)[C@H]3CC[C@]12C`, the growth is 111% in assay [1]; 84.9% in assay [2]; 84% in [3]; 99.4% in assay [4]; 98.2% in assay [5]; 102% in [6]. The growth is 91.6% in assay [7]; 75.6% in assay [8]; 90.3% in [9]; 89.8% in [10]; 79.4% in assay [11]; 74.1% in assay [12]. Besides, the growth in [13] is 98.1%; in [14] it was 102%; in assay [15] it was 58%; in [16] it was 98.8%; in [17] it was 79.9%; in [18], 95.4%. Further, the growth in assay [19] is 89.1%.
For `Cc1cc(C)cc(Nc2cc(C)nc3nc(C(F)(F)F)nn23)c1`, the growth in assay [1] was 38.1%; in assay [2] it was 20.2%; in [3] it was 45.5%; in assay [4] it was 50.1%; in assay [5] it was 52.1%; in assay [6], 28.7%. Also, the growth was 4.14% (active) in assay [7]; 30.7% in [8]; 24% in assay [9]; 30.4% in assay [10]; 41.5% in [11]; 61.6% in assay [12]. The growth is 45.7% in assay [13]; 31.5% in [14]; 57.1% in assay [15]; 32.1% in [16]; -33.8% (active) in [17]; 24.1% in [18]. For the same compound, the growth in assay [19] is 50.8%.
In the case of `COc1ccc(/C=C/C(=O)c2ccc(NC(=O)CSc3nnc(-c4ccc(Cl)cc4)n3-c3ccccc3)cc2)cc1`, the growth in assay [1] is 106%; in assay [2] it was 80.1%; in assay [3], 118%; in [4] it was 91%; in assay [5], 104%; in [6] it was 96.1%. Moreover, the growth in [7] was 109%; in assay [8] it was 86.7%; in [9] it was 91.9%; in assay [10], 80.5%; in assay [11] it was 98.7%; in assay [12] it was 84.2%. Also, the growth was 96.2% in [13]; 88.2% in [14]; 84.5% in assay [15]; 84.1% in assay [16]; 74.6% in [17]; 105% in assay [18]. The growth in [19] was 104%.
As to `CSC1=NC(=Nc2c(C)cccc2C)C2(CCC(C(C)(C)C)CC2)N1c1ccc(Cl)cc1` (configuration not stated), the growth in [1] is 40.3%; in assay [2], 17.7%; in [3], 38.5%; in [4], 61.8%; in assay [5] it was 38%; in [6] it was 42.8%. The growth in [7] was 46.5%; in assay [8], 54.1%; in assay [9], 49.5%; in assay [10], 31.9%; in assay [11], 25.5%; in assay [12], 74.8%. In addition, the growth is 75.3% in assay [13]; 30.6% in [14]; 47.9% in [15]; 47.6% in assay [16]; 73.8% in assay [17]; 20.8% in assay [18]. Besides, the growth in assay [19] was 79.5%.
`O=C(C(Br)C(Br)c1ccccc1)C(Br)C(Br)c1ccccc1` (configuration not stated): the growth in assay [1] was -26.4% (active); in assay [2], -17.5% (active); in assay [3], -69.5% (active); in assay [4], -16.5% (active); in assay [5], -85.1% (active); in assay [6], -1.83% (active). Also, the growth in assay [7] was -42.5% (active); in assay [8], -67.3% (active); in assay [9] it was 1.62% (active); in assay [10], -66.4% (active); in [11], -76% (active); in assay [12] it was 60%. The growth was 72.8% in assay [13]; 4.89% (active) in assay [14]; -31.2% (active) in [15]; 2.03% (active) in [16]; -83.5% (active) in assay [17]; -79.1% (active) in assay [18]. Also, in [19], the growth is -35.6% (active).
Regarding `CCN(CC)Cc1cc(Nc2nc(NC3CCC(N(C)C)CC3)c3ccccc3n2)ccc1OC` (configuration not stated), the growth in assay [1] is 98.8%; in assay [2], 7.54% (active); in [3], 69.1%; in assay [4], 39.8%; in assay [5], 74.9%; in assay [6], 69.8%. The growth was 73.9% in assay [7]; -32.6% (active) in assay [8]; -10.2% (active) in assay [9]; 94.7% in assay [10]; 14.2% in assay [11]; 72.3% in assay [12]. Further, the growth in [13] is 89.4%; in assay [14] it was 50.5%; in [15], 62.6%; in assay [16] it was 45.7%; in assay [17] it was 98.4%; in assay [18], 33.7%. Further, in [19], the growth is 20.6%.
On to `Brc1cccc(-n2ncc3c(Nc4ccc(-c5nnc(-c6ccccc6)o5)cc4)ncnc32)c1`, for which the growth was 111% in assay [1]; 110% in [2]; 110% in assay [3]; 93.5% in assay [4]; 92.9% in assay [5]; 98.6% in [6]. The growth in assay [7] was 95.9%; in [8], 108%; in assay [9], 108%; in assay [10], 101%; in assay [11] it was 106%; in assay [12], 92.3%. For the same compound, the growth in [13] was 102%; in [14] it was 103%; in assay [15], 95.1%; in assay [16], 98.7%; in assay [17], 93.3%; in assay [18], 93.3%. Moreover, the growth in [19] is 112%.
For `CC(=O)c1ccc(-n2c(-c3cc(-c4ccsc4)n[nH]3)n[nH]c2=S)cc1`, the growth in assay [1] is 110%; in assay [2] it was 105%; in assay [3], 106%; in [4] it was 105%; in assay [5], 106%; in assay [6], 107%. The growth is 97.5% in assay [7]; 101% in assay [8]; 97.8% in [9]; 96.5% in assay [10]; 94.1% in assay [11]; 91.2% in assay [12]. Also, the growth in assay [13] was 101%; in assay [14] it was 102%; in assay [15], 84.3%; in [16], 101%; in [17] it was 95.9%; in assay [18], 99%. For the same compound, in [19], the growth is 98.8%.

The values above are taken from PubChem BioAssay (NCI).
